# Laboratory results: PubChem BioAssay (NCATS)
# Results filed as inconclusive are left out. Values without a mark were called inactive. The source made the active and inactive calls. The call rests on the fitted dose curve; in most records, active means well fitted curve in the direction sought with a large enough effect; inconclusive means small, poorly fitted or top-dose-only effect, or another doubt; inactive means no such curve, though single readings can be large; an effect the other way counts as inactive or inconclusive.
# Columns and labels:
# C33A = assay: Primary qHTS to identify gynecologic anti-cancer compounds using libraries of approved drugs and bioactive compounds (AID 1345084); settings: Gynecologic cancer cell panel viability, ATPlite luminescence, 48 h; series mostly up to 57.5 µM; further: nearly all actives have a fitted effect of over 55% in size; on activity change, negative = cytotoxicity: on the % scale 0 is the no-effect control and ±100 the full control effect
# How it was run: (§1)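 Cytotoxicity screen measuring ATP content by luciferase luminescence. Each compound is applied at five concentrations for 48 h at 37 C with 5% CO2.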
# CASKI = assay: as above; settings: Gynecologic cancer cell panel viability, ATPlite luminescence, 48 h; series mostly up to 57.5 µM
# How it was run: as §1
# Es-2 = assay: as above; settings: Gynecologic cancer cell panel viability, ATPlite luminescence, 48 h; series mostly up to 57.5 µM
# How it was run: as §1
# PA-1 = assay: as above; settings: Gynecologic cancer cell panel viability, ATPlite luminescence, 48 h; series mostly up to 57.5 µM
# How it was run: as §1
# [1] = qHTS assay to identify inhibitors of the type 1 interferon - major histocompatibility complex class I in skeletal muscle: Counter screen cell viability and HiBit confirmation (AID 1347412); settings: iHSKM muscle cells + IFN-b, HiBiT or CellTiter-Glo, 24 h; further: nearly all actives have a fitted effect of over 60% in size
# How it was run: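 After 24 h with human IFN-beta (4 ng/ml) and compound titrations (top 46 uM final, 1:3, 12 points), HLA-B HiBit myoblasts were lysed for either Nano-Glo HiBiT luminescence or CellTiter Glo viability on paired plates.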
# Hek293T = assay: Primary qHTS to identify gynecologic anti-cancer compounds using libraries of approved drugs and bioactive compounds (AID 1345084); settings: Gynecologic cancer cell panel viability, ATPlite luminescence, 48 h, control line for the selectivity index; series mostly up to 57.5 µM; further: nearly all actives have a fitted effect of over 55% in size; on activity change, negative = cytotoxicity: on the % scale 0 is the no-effect control and ±100 the full control effect
# How it was run: as §1
# JEG-3 = assay: as above; settings: Gynecologic cancer cell panel viability, ATPlite luminescence, 48 h; series mostly up to 57.5 µM
# How it was run: as §1
# HeLa = assay: as above; settings: Gynecologic cancer cell panel viability, ATPlite luminescence, 48 h; series mostly up to 57.5 µM
# How it was run: as §1
# OV90 = assay: as above; settings: Gynecologic cancer cell panel viability, ATPlite luminescence, 48 h; series mostly up to 57.5 µM
# How it was run: as §1
# Tov112D = assay: as above; settings: Gynecologic cancer cell panel viability, ATPlite luminescence, 48 h; series mostly up to 57.5 µM
# How it was run: as §1
# SKOV3 = assay: as above; settings: Gynecologic cancer cell panel viability, ATPlite luminescence, 48 h; series mostly up to 57.5 µM
# How it was run: as §1
# Tov-21-G = assay: as above; settings: Gynecologic cancer cell panel viability, ATPlite luminescence, 48 h; series mostly up to 57.5 µM
# How it was run: as §1
# [2] = Drug repurposing screens with cells derived from glioblastoma tumor samples (AID 1345199); settings: GBM patient neurospheres viability, ATP luminescence, 48 h; further: nearly all actives have a fitted effect of over 40% in size; on activity, negative = cell killing: on the % scale 0 is the no-effect control and ±100 the full control effect
# How it was run: (§2)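 Primary testing used CD133+ neurospheres from four GBM patients, seven concentrations, 48 h exposure and ATP-based viability; confirmation added three slower-growing patient lines.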
# astro = assay: as above; settings: viability, ATP luminescence, 48 h; series mostly up to 91.6 µM
# How it was run: as §2
# Potency means the concentration at half of the fitted maximal effect.
structure (smiles),measurement,setting,value
Cc1cc(Nc2cc(N3CCN(C)CC3)nc(/C=C/c3ccccc3)n2)n[nH]1,Potency,C33A,28.2 µM (active)
same,Potency,CASKI,3.55 µM (active)
same,Potency,Es-2,inactive
same,Potency,PA-1,2.51 µM (active)
same,Potency,[1]; HiBiT,11.1 µM (active)
O=C(Nc1ccc(Cl)cc1F)c1ccccc1O,Potency,C33A,14.1 µM (active)
same,Potency,Es-2,15.8 µM (active)
same,Potency,Hek293T,17.8 µM (active)
same,Potency,JEG-3,inactive
CC(Oc1cc(-n2cnc3ccc(CN4CCN(C)CC4)cc32)sc1C(N)=O)c1ccccc1C(F)(F)F (stereo not given),Potency,C33A,8.91 µM (active)
same,Potency,Es-2,7.94 µM (active)
same,Potency,HeLa,3.55 µM (active)
same,Potency,JEG-3,5.62 µM (active)
same,Potency,OV90,inactive
same,Potency,PA-1,11.2 µM (active)
NCc1ccc(Nc2ncc(F)c(Nc3ccccc3)n2)cc1,Potency,C33A,inactive
same,Potency,CASKI,inactive
same,Potency,HeLa,15.8 µM (active)
same,Potency,Hek293T,inactive
same,Potency,JEG-3,inactive
same,Potency,OV90,inactive
same,Potency,PA-1,12.6 µM (active)
same,Potency,Tov112D,inactive
CN(C)C/C=C/C(=O)Nc1cccc(C(=O)Nc2ccc(Nc3nccc(-c4cccnc4)n3)cc2)c1,Potency,C33A,12.6 µM (active)
same,Potency,CASKI,7.08 µM (active)
same,Potency,HeLa,20 µM (active)
same,Potency,OV90,10 µM (active)
same,Potency,Tov112D,10 µM (active)
NC[C@@](O)(c1ccc(Cl)cc1)c1ccc(-c2cn[nH]c2)cc1,Potency,C33A,22.4 µM (active)
same,Potency,CASKI,28.2 µM (active)
same,Potency,HeLa,25.1 µM (active)
same,Potency,Hek293T,28.2 µM (active)
same,Potency,PA-1,15.8 µM (active)
same,Potency,SKOV3,20 µM (active)
same,Potency,Tov-21-G,10 µM (active)
same,Potency,Tov112D,25.1 µM (active)
same,Potency,[1]; HiBiT,6.25 µM (active)
same,Potency,[1]; Viability,8.83 µM (active)
O=C(c1cccc(Cl)c1F)N1CCN(Cc2cccc(Nc3nccs3)n2)CC1,Potency,C33A,inactive
same,Potency,Es-2,inactive
same,Potency,HeLa,1 µM (active)
same,Potency,JEG-3,inactive
same,Potency,OV90,inactive
same,Potency,Tov112D,0.891 µM (active)
CN(C)CCCCC(=O)Nc1ccc(NC(=S)NC(=O)c2ccc(C(C)(C)C)cc2)cc1,Potency,C33A,inactive
same,Potency,CASKI,inactive
same,Potency,JEG-3,inactive
same,Potency,PA-1,15.8 µM (active)
same,Potency,Tov112D,inactive
CCCN1CCC(c2cccc(S(C)(=O)=O)c2)CC1,Potency,C33A,inactive
same,Potency,Es-2,inactive
same,Potency,HeLa,inactive
same,Potency,Hek293T,inactive
same,Potency,OV90,inactive
CC(=O)O[C@H]1C(=O)[C@@]2(C)[C@H]([C@H](OC(=O)c3ccccc3)[C@]3(O)C[C@H](OC(=O)[C@H](O)[C@@H](NC(=O)c4ccccc4)c4ccccc4)C(C)=C1C3(C)C)[C@]1(OC(C)=O)CO[C@@H]1C[C@@H]2O,"activity change, negative = cytotoxicity",C33A,-4.13% [at 11.6 µM]
same,Potency,Es-2,0.126 µM (active)
same,Potency,HeLa,0.0316 µM (active)
same,"activity change, negative = cytotoxicity",OV90,-15.2% [at 11.6 µM]
same,"activity change, negative = cytotoxicity",SKOV3,0% [at 11.6 µM]
same,"activity, negative = cell killing","[2]; at 45.9 µM (top of the series), tumour line B",-12.5%
same,Potency,[2]; tumour line A,31.6 µM (active)
same,Potency,[2]; tumour line D,0.1 µM (active)
same,Potency,astro,39.8 µM (active)
CC(=O)NCC(=O)N1C2CCC1c1cc(Nc3ncc(C(F)(F)F)c(NC4CCC4)n3)ccc12 (stereo not given),Potency,C33A,inactive
same,Potency,Es-2,14.1 µM (active)
same,Potency,Hek293T,3.98 µM (active)
same,Potency,JEG-3,inactive
same,Potency,Tov-21-G,8.91 µM (active)
Cc1cc(N(C)C)ccc1-c1nc2ccc(-c3nc4ccc(N5CCN(C)CC5)cc4[nH]3)cc2[nH]1,Potency,C33A,inactive
same,Potency,Es-2,inactive
same,Potency,HeLa,inactive
same,Potency,Hek293T,inactive
same,Potency,JEG-3,inactive
same,Potency,OV90,inactive
same,Potency,Tov-21-G,inactive
same,Potency,Tov112D,inactive
COc1ccc2[nH]c3c(-c4cccc5ccccc45)nccc3c2c1,Potency,C33A,2.82 µM (active)
same,Potency,CASKI,1.41 µM (active)
same,Potency,Es-2,1.58 µM (active)
same,Potency,HeLa,0.891 µM (active)
same,Potency,PA-1,0.891 µM (active)
same,Potency,Tov112D,1.41 µM (active)
CN(C)c1ccc2c(c1)OC(N)=C(C#N)C2c1cccc(C(F)(F)F)c1 (stereo not given),Potency,C33A,0.631 µM (active)
same,Potency,Es-2,1 µM (active)
same,Potency,HeLa,0.501 µM (active)
same,Potency,JEG-3,0.282 µM (active)
same,Potency,OV90,1.41 µM (active)
same,Potency,PA-1,0.178 µM (active)
same,Potency,Tov-21-G,0.251 µM (active)
same,Potency,Tov112D,0.316 µM (active)
O=[N+]([O-])c1cccc2[nH]c(CNc3nc(N4CCOCC4)nc4c3ncn4-c3ccsc3)nc12,Potency,C33A,0.178 µM (active)
same,Potency,CASKI,0.891 µM (active)
same,Potency,HeLa,0.891 µM (active)
same,Potency,Hek293T,0.316 µM (active)
same,Potency,PA-1,0.891 µM (active)
same,Potency,SKOV3,0.794 µM (active)
same,Potency,Tov112D,0.447 µM (active)
O=C(O)C1CN(Cc2ccc(-c3nc4cc(Cc5ccccc5F)ccc4s3)c(F)c2)C1,"activity change, negative = cytotoxicity",C33A,7.49% [at 11.6 µM]
same,"activity change, negative = cytotoxicity",Es-2,0.907% [at 11.6 µM]
same,"activity change, negative = cytotoxicity",HeLa,11.8% [at 11.6 µM]
same,"activity change, negative = cytotoxicity",Hek293T,9.39% [at 11.6 µM]
same,"activity change, negative = cytotoxicity",JEG-3,9.86% [at 11.6 µM]
same,"activity change, negative = cytotoxicity",OV90,12.7% [at 11.6 µM]
same,"activity change, negative = cytotoxicity",Tov-21-G,0.219% [at 11.6 µM]
same,"activity change, negative = cytotoxicity",Tov112D,10.6% [at 11.6 µM]
N=c1nc2n(cc1F)C1OC(CO)C(O)C1O2 (stereo not given),Potency,C33A,inactive
same,Potency,CASKI,inactive
same,Potency,HeLa,inactive
same,Potency,Hek293T,inactive
same,Potency,JEG-3,inactive
same,Potency,PA-1,0.891 µM (active)
same,Potency,Tov-21-G,inactive
same,Potency,Tov112D,1.41 µM (active)
CC(C)(C)c1ccc(S(=O)(=O)NCc2ccc(C(=O)Nc3cccnc3)cc2)cc1,Potency,C33A,7.94 µM (active)
same,Potency,Es-2,3.55 µM (active)
same,Potency,HeLa,1.78 µM (active)
same,Potency,JEG-3,2.24 µM (active)
same,Potency,OV90,3.98 µM (active)
same,Potency,PA-1,1.12 µM (active)
same,Potency,SKOV3,7.08 µM (active)
same,Potency,Tov-21-G,1.78 µM (active)
N#Cc1cc(F)cc(-c2nc(-c3ccccn3)no2)c1,Potency,C33A,inactive
same,Potency,CASKI,inactive
same,Potency,Hek293T,inactive
same,Potency,Tov112D,inactive
CCCCNc1ncc2c(-c3ccc(F)cc3)nn(CC3CCC(N)CC3)c2n1 (stereo not given),Potency,C33A,11.2 µM (active)
same,Potency,CASKI,10 µM (active)
same,Potency,HeLa,10 µM (active)
same,Potency,Tov-21-G,7.94 µM (active)
CC1COC(Nc2ccc3ncnc(Nc4ccc(OCc5nccs5)c(Cl)c4)c3c2)=N1 (stereo not given),Potency,C33A,inactive
same,Potency,Es-2,inactive
same,Potency,HeLa,inactive
same,Potency,JEG-3,inactive
same,Potency,PA-1,inactive
same,Potency,SKOV3,15.8 µM (active)
